Here are results for nine compounds from PubChem BioAssay (NCATS).

In one experiment the test system is W2. The experiment is described as follows: qHTS profiling for inhibitors of Plasmodium falciparum proliferation (AID 504749). Further: nearly all actives have a fitted effect of over 60% in size. As to conditions: P. falciparum in erythrocytes, SYBR Green DNA, 72 h; series mostly up to 28.7 µM. An outline of the steps: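 Infected RBCs, 0.3% parasitemia/2.5% Hct final; cpd 72 h, 37 C, 5% CO2; lysis buffer with saponin/triton/SYBR Green I, o/n RT dark; FI 485/535; norm. to artemisinin (0.29 uM) and DMSO.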
A general note: qHTS replaces the single test concentration by a dilution series.

In a further experiment the test system is CRL-7250. As to the kind of experiment: Cytotoxic Profiling of Annotated Libraries Using Quantitative High-Throughput Screening (AID 1296008). Further: nearly all actives have a fitted effect of over 60% in size. On max response: on the % scale 0 is the no-effect control and ±100 the full control effect. As to conditions: Five cell lines viability, CellTiter-Glo ATP luminescence, 48-72 h; max response: stronger effect = lower value. An outline of the steps: (§1)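 Cytotoxicity was measured as CellTiter-Glo ATP luminescence, read after 10 min at room temperature. Compound treatment of the cells lasted 48 or 72 hr at 37 degrees Celsius in a qHTS format.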

Experiment [1] deals with HaCat. The experiment is described as above. The settings on record: Five cell lines viability, CellTiter-Glo ATP luminescence, 48-72 h; max response: stronger effect = lower value. An outline of the steps:
as §1
(In general: In ATP-based viability assays light output follows the ATP content of the culture.)

A further experiment deals with NIH3T3. The description is as above. As to conditions: Five cell lines viability, CellTiter-Glo ATP luminescence, 48-72 h; max response: stronger effect = lower value. In outline:
as §1

Another experiment relates to MCC-13. As to the kind of experiment: qHTS assay to identify novel small-molecules to repurpose for Merkel cell carcinoma treatment (AID 1296009). Further: nearly all actives have a fitted effect of over 60% in size. As to conditions: MCC and control cell lines, CellTiter-Glo viability, 72 h; series mostly up to 46 µM. In outline: (§2)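 72 hr, 37 degree celsius; NPC 8-pt / MIPE 11-pt dose response; compound pinned in DMSO; CellTiter-Glo, 10 min RT, luminescence; normalized to no-cell and DMSO controls.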

A further experiment relates to MCC-26. The experiment is described as above. As to conditions: MCC and control cell lines, CellTiter-Glo viability, 72 h; series mostly up to 46 µM. An outline of the steps:
as §2

For a further experiment, the system named is MKL-1. The experiment is described as above. As to conditions: MCC and control cell lines, CellTiter-Glo viability, 72 h; series mostly up to 46 µM. An outline of the steps:
as §2

The test system of the next experiment is MKL-2. The experiment is described as above. As to conditions: MCC and control cell lines, CellTiter-Glo viability, 72 h; series mostly up to 46 µM. In outline: as §2
For the next experiment, the system named is UISO. The description is as above. As to conditions: MCC and control cell lines, CellTiter-Glo viability, 72 h; series mostly up to 46 µM. An outline of the steps:
as §2

Another experiment has as its system WaGa. The experiment is described as above. The settings on record: MCC and control cell lines, CellTiter-Glo viability, 72 h; series mostly up to 46 µM. An outline of the steps:
as §2

In another experiment the test system is C33A. The experiment is described as follows: Primary qHTS to identify gynecologic anti-cancer compounds using libraries of approved drugs and bioactive compounds (AID 1345084). Further: nearly all actives have a fitted effect of over 55% in size. As to conditions: Gynecologic cancer cell panel viability, ATPlite luminescence, 48 h; series mostly up to 57.5 µM. An outline of the steps: (§3)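 Five-concentration response, 48 h; readout is ATP-driven luciferase luminescence.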

The test system of the next experiment is CASKI. The description is as above. The settings on record: Gynecologic cancer cell panel viability, ATPlite luminescence, 48 h; series mostly up to 57.5 µM. An outline of the steps:
as §3

A further experiment has as its system Es-2. Described as above. As to conditions: Gynecologic cancer cell panel viability, ATPlite luminescence, 48 h; series mostly up to 57.5 µM. In outline: as §3
In the next experiment the test system is HeLa. Described as above. As to conditions: Gynecologic cancer cell panel viability, ATPlite luminescence, 48 h; series mostly up to 57.5 µM. An outline of the steps:
as §3

The next experiment deals with HEK293. The experiment is described as follows: Cytotoxic Profiling of Annotated Libraries Using Quantitative High-Throughput Screening (AID 1296008). Further: nearly all actives have a fitted effect of over 60% in size. On max response: on the % scale 0 is the no-effect control and ±100 the full control effect. As to conditions: Five cell lines viability, CellTiter-Glo ATP luminescence, 48-72 h; max response: stronger effect = lower value. In outline:
as §1

Another experiment concerns KB-3-1. The description is as above. The settings on record: Five cell lines viability, CellTiter-Glo ATP luminescence, 48-72 h; max response: stronger effect = lower value. In outline:
as §1

Experiment [2] deals with HACAT. The experiment is described as follows: qHTS assay to identify novel small-molecules to repurpose for Merkel cell carcinoma treatment (AID 1296009). Further: nearly all actives have a fitted effect of over 60% in size. As to conditions: MCC and control cell lines, CellTiter-Glo viability, 72 h; at 44.8 µM (top of the series) unless noted. In outline: as §2
For the next experiment, the system named is CAOV3. As to the kind of experiment: Primary qHTS to identify gynecologic anti-cancer compounds using libraries of approved drugs and bioactive compounds (AID 1345084). Further: nearly all actives have a fitted effect of over 55% in size. The settings on record: Gynecologic cancer cell panel viability, ATPlite luminescence, 48 h; series mostly up to 57.5 µM. In outline:
as §3

Molecules are shown by their SMILES. Where “and” joins values, the source holds several entries; their conditions need not be identical. Identical values can stand only once. Records with an inconclusive call do not appear. Values without a mark were called inactive. Calls of active or inactive are those of the source. The call rests on the fitted dose curve; in most records, active means well fitted curve in the direction sought with a large enough effect; inconclusive means small, poorly fitted or top-dose-only effect, or another doubt; inactive means no such curve, though single readings can be large; an effect the other way counts as inactive or inconclusive.
Potency means the concentration at half of the fitted maximal effect.

Consider `COc1ccc(-c2cc(C(F)F)nn2-c2ccc(S(N)(=O)=O)cc2)cc1F`, for which the Potency entry in the experiment on W2, in the experiment on MCC-13, in the experiment with MCC-26, in the experiment with MKL-1, in the experiment with MKL-2 and in the experiment on UISO was “inactive” throughout. Besides, the Potency result in the experiment on WaGa, in the experiment on C33A, with CASKI, with Es-2 and in the experiment on HeLa was “inactive” in each case. Further, the max response is 2.74% in the experiment with CRL-7250, -0.189% in the experiment with HaCat [1] and 1.89% in the experiment on NIH3T3.

With `CCOc1ccccc1OCCN[C@H](C)Cc1ccc(OC)c(S(N)(=O)=O)c1`, the max response in the experiment on HEK293 is -5.03%; in the experiment on KB-3-1, 4.78%; in the experiment with NIH3T3, 2.8%. The call with HaCat [1] and in the experiment on HACAT [2] was inactive. For the same compound, the Potency entry in the experiment on MCC-13, in the experiment with MCC-26, in the experiment with MKL-1, in the experiment on MKL-2, in the experiment with UISO and in the experiment on WaGa was “inactive” each time. For the same compound, the Potency result with C33A, in the experiment on CAOV3, in the experiment on CASKI, in the experiment on Es-2 and with HeLa was “inactive” throughout.

Turning to `CNCCCCOc1ccccc1Cc1ccccc1`, the Potency in the experiment on W2 is 1.35 µM (active); in the experiment with HEK293 it was 15 µM (active); in the experiment on MKL-2 it was 18.8 µM (active); in the experiment with WaGa, 18.8 µM (active); in the experiment with C33A, 25.1 µM (active). For the same compound, the max response in the experiment on HaCat [1] is -10%; with KB-3-1 it was 9.62%. For the same compound, the Potency entry in the experiment on MCC-13, in the experiment on MCC-26 and in the experiment with HeLa was “inactive” each time.

`O[C@@H](c1cc(C(F)(F)F)nc2c(C(F)(F)F)cccc12)[C@H]1CCCCN1`: the Potency was 9.44 µM (active) with HEK293; 25.9 µM (active) in the experiment with KB-3-1; 21.1 µM (active) in the experiment with MKL-1; 2.99 µM (active) in the experiment with MKL-2; 23.7 µM (active) in the experiment with UISO; 28.2 µM (active) with C33A. Moreover, the Potency in the experiment on CAOV3 is 20 µM (active).

With `O=C1c2cccc3c2[C@H](CCC3)CN1[C@@H]1CN2CCC1CC2`, the Potency in the experiment on HEK293 was 21.1 µM (active). Also, the max response in the experiment on HaCat [1] is -46%. For the same compound, the Potency entry in the experiment on MCC-13, in the experiment on MKL-1, in the experiment on MKL-2, in the experiment on UISO, with WaGa and in the experiment with C33A was “inactive” throughout. Further, the Potency entry in the experiment with CAOV3, in the experiment with CASKI, with Es-2 and in the experiment on HeLa was “inactive” in each case.

Take `C=C[C@H]1CN2CC[C@H]1C[C@H]2[C@H](O)c1ccnc2ccc(OC)cc12`: the max response with HaCat [1] was -3.94%; in the experiment on KB-3-1 it was 4.92% and -14.4% and -25.6%; in the experiment on NIH3T3, -2.33%. Also, the Potency result in the experiment on MCC-13, in the experiment on MCC-26, in the experiment on MKL-1, in the experiment on MKL-2, in the experiment with UISO and in the experiment with C33A was “inactive” each time. Further, the Potency entry in the experiment on CAOV3, in the experiment on CASKI, with Es-2 and in the experiment on HeLa was “inactive” throughout.

In the case of `O=c1[nH]c(=O)n([C@H]2C[C@H](O)[C@@H](CO)O2)cc1F`, in the experiment on W2, the Potency result was “inactive”. Also, the Potency in the experiment with HEK293 is 0.0299 µM (active); with HaCat [1] it was 0.0084 µM (active); in the experiment on NIH3T3, 0.006 µM (active); in the experiment with WaGa it was 0.0335 µM (active); in the experiment on CAOV3 it was 1.58 µM (active); with HeLa, 5.01 µM (active).

Take `CCCCCCCCNC(C)C(O)c1ccc(SC(C)C)cc1` (configuration not stated): the Potency is 0.169 µM (active) in the experiment on W2, 13.3 µM (active) in the experiment with HEK293 and 18.8 µM (active) with MKL-2. For the same compound, the max response with KB-3-1 is 7.32%. For the same compound, the Potency entry in the experiment on HeLa is “inactive”.

Regarding `CCc1ccc(C(=O)C(C)CN2CCCCC2)cc1` (configuration not stated), the max response in the experiment with HEK293 is -19.7%; in the experiment on NIH3T3, -2.26%. For the same compound, the outcome in the experiment with HaCat [1] and in the experiment on HACAT [2] was inactive. Besides, the Potency result in the experiment with MCC-13, in the experiment with MCC-26, with UISO, with C33A, with CAOV3 and with CASKI was “inactive” in each case. In addition, the Potency entry in the experiment with Es-2 and with HeLa was “inactive” in each case. For the same compound, in the experiment with MKL-2, the Potency was 11.9 µM (active).
